Screening results from PubChem BioAssay.
MEKK2mut PB1 HTS: signal of MEK5 binding to mutant human MEKK2 PB1 domain. hit rate 0.35% among 290,000. percent response, % at 10 µM. bead flow cytometry, Alexa488-MEK5 binding to MEKK2 mutant; in the data active means percent response above about 24%, passing the limit was not always enough
MEKK2wt PB1 HTS: raises or lowers MEK5 binding to wildtype human MEKK2 PB1 domain | bead flow cytometry, Alexa488-MEK5 binding to MEKK2 WT; actives lie on both sides | binding response (% of control), % at 10 µM | hit rate 1.1% among 290,000 | AID 1531; in the data active means binding response below about 67% or above about 130%
MEKK3 PB1 HTS: modulators (inhibitors or enhancers) of MEK5 binding to human MEKK3 PB1 domain; binding response (% of control), % at 10 µM; hit rate 1.4% among 290,000; bead-based flow cytometry, Alexa488-MEK5 binding to MEKK3; actives lie on both sides; 0 = blocked by unlabeled MEK5, 100 = vehicle;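 active means binding response more than 3 SD above or below the average of its plate-row segment, actives on both sides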;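 further: Alexa488 bead fluorescence after subtracting the streptavidin-only scavenger bead signal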
Target sequence (Q99759 whole entry, looked up, the tested form may be a part): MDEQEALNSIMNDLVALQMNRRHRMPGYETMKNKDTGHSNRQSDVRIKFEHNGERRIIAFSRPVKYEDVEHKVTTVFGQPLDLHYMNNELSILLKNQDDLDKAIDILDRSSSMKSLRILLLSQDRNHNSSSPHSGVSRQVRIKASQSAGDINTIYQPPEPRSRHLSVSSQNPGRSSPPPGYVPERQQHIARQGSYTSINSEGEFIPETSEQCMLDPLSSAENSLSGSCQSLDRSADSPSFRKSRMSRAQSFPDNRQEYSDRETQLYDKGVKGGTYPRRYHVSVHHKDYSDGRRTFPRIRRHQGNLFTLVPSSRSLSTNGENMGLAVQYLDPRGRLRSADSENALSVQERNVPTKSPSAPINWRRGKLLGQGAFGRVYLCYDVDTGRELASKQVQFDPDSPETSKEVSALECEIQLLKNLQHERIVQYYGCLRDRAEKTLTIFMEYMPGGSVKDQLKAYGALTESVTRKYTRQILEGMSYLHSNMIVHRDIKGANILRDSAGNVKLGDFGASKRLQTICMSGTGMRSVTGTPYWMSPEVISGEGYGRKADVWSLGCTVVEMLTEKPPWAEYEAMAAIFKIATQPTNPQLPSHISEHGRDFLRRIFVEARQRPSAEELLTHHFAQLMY
VLA-4 inh: inhibition in a human VLA-4 binding assay. P13612. VLA-4 expressing cells, ligand binding flow cytometry. inhibition, % (about 7 µM as worked out from the volumes in the protocol). hit rate 0.2% among 330,000. AID 2557; in the data active means inhibition above about 50%
MEKK2wt confirm: raises or lowers MEK5 binding to wildtype human MEKK2, retest | shares compounds with MEKK3 PB1 HTS | bead flow cytometry, Alexa488-MEK5 binding to MEKK2 WT; actives lie on both sides | binding response (% of control), % at 10 µM | hit rate 2.4% among 5,900; in the data active means binding response below about 16% or above about 210%; inactive means in between
MEKK2mut-MEK5: signal of MEK5 binding to mutant human MEKK2, retest. hit rate 2% among 5,900. bead flow cytometry, Alexa488-MEK5 binding to MEKK2 mutant. shares compounds with MEKK3 PB1 HTS. percent response, % at 10 µM; in the data active means percent response mostly above about 71%, no sharp cut-off; inactive means mostly below about 38%;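 further: higher means compound restores mutant binding toward wildtype level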
MEKK3-MEK5 inh: confirmation of inhibitors of MEK5 binding to human MEKK3 | binding response (% of control), % at 10 µM | shares compounds with MEKK3 PB1 HTS | hit rate 1.8% among 5,900 | bead flow cytometry, Alexa488-MEK5 binding to MEKK3; active compounds read low | AID 1894;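 active means binding response below 72% of control, or above a set upper limit, though filed actives all read lower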;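 further: 100% = DMSO only wells and 0% = binding blocked by excess unlabeled MEK5; lower values mean stronger disruption of MEK5 binding to MEKK3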
The depositor's hits bear a star; i = inactive; . = no result shown; [ ] = dose if it differs, or a comment. A selection: hits, their analogues and other compounds. The true share with any hit is near 2.2%.

SMILES	MEKK2mut PB1 HTS	MEKK2wt PB1 HTS	MEKK3 PB1 HTS	VLA-4 inh	MEKK2wt confirm	MEKK2mut-MEK5	MEKK3-MEK5 inh
Cc1ccc(S(=O)(=O)NC(=O)Nc2nnc(C)s2)cc1	-16	0.0*[inhibitor]	0.0*[inhibitor]	4	100	5	98
O=C(Cc1ccccc1)NNC(=O)Nc1ccccc1	-11	92	100	-5	.	.	.
CCOc1cccc(CN(C)CC2CCCN(CCc3ccc(Cl)cc3)C2)c1O (configuration not stated)	8	129	97	-6	.	.	.
COc1cccc2c(N/N=C/c3ccc(O)c(O)c3)cc(C)nc12	2	105	103	12	.	.	.
COc1ccc(CNCCC(c2ccc(OC(C)C)cc2)c2ccccc2OC)cc1OC (configuration not stated)	28*	156*	112	2	148	27	112
CN1CCN(c2ccccc2NC(=O)c2cc3c(s2)-c2ccccc2OC3)CC1	21	146*	101	17	172	37	107
CC(C)(c1ccccc1)c1ccc(OCC(O)CNC2CCN(Cc3ccccc3)CC2)cc1 (configuration not stated)	62*	252*	98	36	179	32	107
Cc1ccc(OCC(O)Cn2c(=N)n(CCN3CCCCC3)c3ccccc32)cc1 (configuration not stated)	4	145*	105	18	130	10	102
Cc1ccc(C)c(S(=O)(=O)NNC(=O)c2sc(NS(=O)(=O)c3ccccc3)nc2C)c1	1	103	102	-2	.	.	.
CCN1/C(=C/c2ccc3cc(C)cc(C)c3[n+]2CC)Sc2cc(C)ccc21	13	25*	34*[inhibitor]	.	19	-37	54*
Cc1cc(-c2ccccc2)nc(=O)[nH]1	3	117	130*	14	102	7	106
COC(=O)c1cn(C(=O)c2ccc(OC)cc2)c2ccccc12	3	103	108	-4	.	.	.
COCC(=O)N(C)c1nnc(-c2cnccn2)s1	-27	-1.0*[inhibitor]	0.0*[inhibitor]	-24	103	1	101
C#CCOCCOCCOCCNc1nc(N2CCN(C(=O)[C@H](Cc3cc4ccccc4[nH]3)n3cc([C@@H](N)C(C)CC)nn3)CC2)nc(N2CCN(C(=O)[C@H](CCCCN)n3cc([C@@H](N)CO)nn3)CC2)n1 (some centres not stated)	57*	202*	107	.	204	52	108
Cc1ccc(C(=O)NCCN2CCNC2=O)cc1	28	131	129*	6	101	1	99
Cc1ccc(S(=O)(=O)N2CCC(C(=O)OCC(=O)NC(C)c3ccc(F)cc3)CC2)cc1C (configuration not stated)	.	.	.	20	.	.	.
Cc1cccc(C(C)C)c1NC(=O)CN(C)Cc1cccc(F)c1	0	102	101	8	.	.	.
COCCNC(=O)/C(C#N)=C/c1ccc(O)c([N+](=O)[O-])c1	-4	95	94	-4	.	.	.
CCOc1ccc(CNCCNC(=O)c2nonc2N)cc1	-1	100	106	0	.	.	.
Cc1ccc(C)c(N2CCN(S(=O)(=O)c3csc(C(N)=O)c3)CC2)c1	0	101	98	2	.	.	.
CC(C)C(NS(=O)(=O)c1c(Cl)cccc1Cl)C(=O)OCC(=O)c1c[nH]c2ccccc12 (configuration not stated)	76*	-2.0*	77	-29	105	9	102
OC(COc1ccc2ccccc2c1)CN1CCCC1 (configuration not stated)	2	102	90	11	.	.	.
Cc1cccc2c(=O)c(C(=O)NCCCN3CCOCC3)c[nH]c12	8	85	71*[inhibitor]	-6	104	3	104
CCOC(=O)CCCNC(=O)COC(=O)CCC(=O)c1ccc(F)cc1	-20	2.0*[inhibitor]	2.0*[inhibitor]	1	96	0	100
O=C(Nc1ccccc1)[C@@H]1CCCN1S(=O)(=O)c1ccc(Cl)cc1	.	.	.	5	.	.	.
SMILES	MEKK2mut PB1 HTS	MEKK2wt PB1 HTS	MEKK3 PB1 HTS	VLA-4 inh	MEKK2wt confirm	MEKK2mut-MEK5	MEKK3-MEK5 inh
CCc1cccc2c(N=O)c(O)[nH]c12	0	110	136*	18	108	8	105
CCCSc1nc(C)cc(C)c1S(C)(=O)=O	-5	95	103	20	.	.	.
COC(=O)c1c(NC(=O)COc2ccc(Cl)cc2)sc2c1CC(C)(C)NC2(C)C	49*	186*	107	-98	181	51	110
COC(=O)Cn1c(=NC(=O)c2cc(OC)cc(OC)c2)sc2cc(OC)ccc21	0	103	130*	11	99	-10	105
CN(Cc1ccccc1)C(=O)CSc1n[nH]c(N)n1	13	104	106	5	.	.	.
COc1cccc(N(CC(=O)NC2CCCC2)C(=O)CCC(=O)Nc2cc(C)on2)c1	-1	96	97	34	.	.	.
CC(=O)OC1OCCOC1NC(=S)NCc1ccco1 (configuration not stated)	-35	.	1.0*[inhibitor]	7	98	-2	95
COc1cccc2cc(C(=O)N3CCc4ccccc43)c(=O)oc12	1	98	102	7	.	.	.
Cc1ccc2nc(/C(C#N)=C\c3ccc([N+](=O)[O-])o3)[nH]c2c1	-10	77	70*[inhibitor]	i	96	-3	98
Cc1c(C(=O)Nc2ccc(F)cc2)cn2c(nc3ccccc32)c1C#N	2	87	95	0	.	.	.
Cn1c(SCC(=O)c2ccccc2)nnc1-c1cccs1	-18	89	90	17	.	.	.
COc1ccc(Nc2cc(Nc3ccccc3)ncn2)cc1	8	103	104	1	.	.	.
CCC(C)(C)NC(=O)CN(C(=O)c1csnn1)c1ccccc1-c1ccccc1	8	103	102	-1	.	.	.
COc1ccc(S(=O)(=O)N2CCC(C(=O)NC3CCCCC3)CC2)cc1OC	.	.	.	-6	.	.	.
Cc1cc(S(=O)(=O)Nc2ccc(N3CCOCC3)cc2)ccc1Br	-3	95	99	13	.	.	.
COC(=O)CC/C(=N/Nc1ccc(Cl)c(Cl)c1)C(=O)OC	-1	103	105	3	.	.	.
NC(=O)CC(NC(=O)c1ccccc1)c1ccc(N2CCC(Br)CC2)c([N+](=O)[O-])c1 (configuration not stated)	-2	97	77*[inhibitor]	-7	91	-14	91
CCOc1cccc(/C=N/NC(=O)c2cc(C3CC3)[nH]n2)c1O	0	99	103	15	.	.	.
Cc1ccccc1NC(=O)C1CCCN(S(=O)(=O)c2ccc3c(c2)C(C)(C)C(=O)N3C)C1 (configuration not stated)	-4	94	97	-21	.	.	.
CC[C@@]1(C(=O)OC)N[C@H](CN(C)C(=O)c2ccc(C)cc2)[C@@H]2C(=O)N(Cc3ccccc3)C(=O)[C@@H]21	.	.	.	2	.	.	.
